Test results published in the antibiotic and cytotoxicity screens of Wong et al. (2023).
In all, about 39,000 compounds went through this assay and about 3,300 (8.5%) were called active. Only a selection was taken, and actives are over-represented in it overall.

These molecules were tested on HepG2 (assay: cytotoxicity call (relative viability < 0.9)). Details: 10 µM.

| Structure (SMILES) | cytotoxicity call |
| --- | --- |
| CCCNC(=O)N(C)C[C@@H]1Oc2cc(-c3ccccc3F)ccc2S(=O)(=O)N([C@@H](C)CO)C[C@@H]1C | inactive |
| CC(/C=C/C(=O)NO)=C\c1ccccc1OCc1cn(C[C@@H]2CCCN2S(=O)(=O)c2ccc(C)cc2)nn1 | active |
| O=C(O)COc1nn(Cc2ccccc2)c2ccccc12 | inactive |
| C[C@@H]1CN([C@H](C)CO)C(=O)Cc2cc(NC(=O)Nc3ccc(F)cc3)ccc2O[C@@H]1CN(C)Cc1ccc(Cl)c(Cl)c1 | active |
| COc1ccc(S(=O)(=O)N(C)C[C@@H]2OCCCC[C@@H](C)Oc3ccc(NC(=O)C4CCCCC4)cc3C(=O)N([C@H](C)CO)C[C@H]2C)cc1 | active |
| CC(C)NC(=O)N(C)C[C@@H]1OCCCC[C@H](C)Oc2ccc(NC(=O)Nc3ccc(F)cc3)cc2C(=O)N([C@@H](C)CO)C[C@H]1C | inactive |
| CNC[C@H]1OCCCC[C@@H](C)Oc2ccc(NC(=O)Nc3ccc(C(F)(F)F)cc3)cc2C(=O)N([C@@H](C)CO)C[C@H]1C | inactive |
| Cc1ccc(S(=O)(=O)Nc2ccc3c(c2)C(=O)N([C@H](C)CO)C[C@H](C)[C@H](CN(C)C(=O)CCC(F)(F)F)OCCCC[C@H](C)O3)cc1 | inactive |
| NC[C@H](c1ccccc1Cl)N1CCOCC1 | inactive |
| Cc1ccc(S(=O)(=O)N(C)C[C@@H]2Oc3ccc(N(C)C)cc3CC(=O)N([C@@H](C)CO)C[C@@H]2C)cc1 | active |
| C[C@@H]1CN([C@@H](C)CO)C(=O)c2cccc(NS(=O)(=O)c3ccccc3)c2O[C@H]1CN(C)Cc1ccc(-c2ccccc2)cc1 | inactive |
| Cc1cc(C(=O)Nc2cccc3c2O[C@@H](CN(C)Cc2ccc(Oc4ccccc4)cc2)[C@@H](C)CN([C@@H](C)CO)C3=O)n(C)n1 | inactive |
| COc1ccc(S(=O)(=O)N(C)C[C@@H]2OCCCC[C@H](C)Oc3ccc(NC(=O)Nc4ccccc4)cc3C(=O)N([C@H](C)CO)C[C@@H]2C)cc1 | inactive |
| O=C(C[C@@H]1CC=CCC[C@H](Cc2ccc(F)cc2)C(=O)OC[C@H](Cc2c[nH]c3ccccc23)NC1=O)N[C@H](CO)Cc1ccccc1 | active |
| COC(=O)C1=CO[C@@H](O[C@@H]2O[C@H](CO)[C@@H](O)[C@H](O)[C@H]2O)[C@@H]2[C@@](C)(O)[C@@H](OC(=O)/C=C/c3ccc(O)cc3)C[C@]12O | inactive |
| COc1ccc(S(=O)(=O)N(C)C[C@@H]2OCCCC[C@H](C)Oc3ccc(NS(=O)(=O)c4cn(C)cn4)cc3C(=O)N([C@H](C)CO)C[C@@H]2C)cc1 | inactive |
| C[C@H](CO)N1C[C@H](C)[C@H](CN(C)S(=O)(=O)c2cccc(F)c2)Oc2ncc(C#CC3CCCC3)cc2C1=O | inactive |

| Structure (SMILES) | cytotoxicity call |
| --- | --- |
| C[C@@H]1CCCCO[C@H](CN(C)Cc2ccc(Cl)c(Cl)c2)[C@@H](C)CN([C@@H](C)CO)C(=O)c2cc(NS(=O)(=O)c3ccc(Cl)cc3)ccc2O1 | active |
| Nc1nc(=O)c2ncn(CCC(CO)CO)c2[nH]1 | inactive |
| CC(C)(C(=O)O)c1ccc([C@@H](O)CCCN2CCC(C(O)(c3ccccc3)c3ccccc3)CC2)cc1 | inactive |
| Cc1cccnc1[C@@H](NC(=O)C1CCN(Cc2ccc(Cl)c(Cl)c2)CC1)c1ccc(Cl)cc1 | active |
| C[C@@H]1CCCCO[C@H](CN(C)S(=O)(=O)c2ccccc2)[C@H](C)CN([C@H](C)CO)C(=O)c2cc(NS(=O)(=O)c3cn(C)cn3)ccc2O1 | inactive |
| COc1ccc(NC(=O)N(C)C[C@@H]2OCCCC[C@H](C)Oc3ccc(NS(=O)(=O)c4ccc(OC)cc4)cc3C(=O)N([C@H](C)CO)C[C@H]2C)cc1 | inactive |
| COc1ccc(NC(=O)Nc2ccc3c(c2)CC(=O)N([C@H](C)CO)C[C@@H](C)[C@@H](CN(C)Cc2ccc(-c4ccccc4)cc2)O3)cc1 | active |
| Cc1cc(C(=O)Nc2cccc3c2O[C@H](CN(C)S(=O)(=O)c2c(C)noc2C)[C@H](C)CN([C@@H](C)CO)C3=O)n(C)n1 | inactive |
| COc1ccc(S(=O)(=O)N(C)C[C@@H]2Oc3c(NC(=O)Nc4cccc5ccccc45)cccc3C(=O)N([C@H](C)CO)C[C@@H]2C)cc1 | inactive |
| C[C@H](CO)N1C[C@H](C)[C@H](CN(C)C(=O)Cc2ccccc2)OCCCC[C@H](C)Oc2ccc(NS(=O)(=O)c3ccc(Cl)cc3)cc2C1=O | inactive |
| COc1ccccc1CNC(=O)C[C@@H]1C[C@@H]2c3cc(NC(=O)NC4CCCC4)ccc3O[C@@H]2[C@@H](CO)O1 | inactive |
| C[C@@H]1CCCCO[C@@H](CN(C)C(=O)c2ccccc2)[C@H](C)CN([C@@H](C)CO)C(=O)c2cc(NC(=O)Nc3ccccc3)ccc2O1 | inactive |
| C[C@@H]1CN([C@H](C)CO)C(=O)c2cc(NC(=O)c3ccccc3)ccc2O[C@@H](C)CCCCO[C@@H]1CN(C)CC1CCCCC1 | inactive |
| CC(=O)OCC1=C(C(=O)O)N2C(=O)[C@@H](NC(=O)CSc3ccncc3)[C@H]2SC1 | inactive |
| C[C@@H]1CCCCO[C@H](CN(C)CC2CC2)[C@H](C)CN([C@H](C)CO)C(=O)c2cc(NC(=O)Nc3ccc(C(F)(F)F)cc3)ccc2O1 | active |
| CCC(=O)OC1C2CC3=C4CC(=O)OC(c5ccoc5)C4(C)CCC3C(C)(C2=O)C(CC(=O)OC)C1(C)C (stereo not given) | inactive |
| C[C@H]1CCCCO[C@@H](CN(C)Cc2ccccc2)[C@@H](C)CN([C@@H](C)CO)C(=O)c2cc(NC(=O)c3ccccc3)ccc2O1 | inactive |
